Source: PubChem BioAssay
SW480 rerep: induces DNA re-replication in SW480 colon adenocarcinoma cells; AID 624297; Potency, µM (top dose mostly 46.1 µM), without a hit: top-dose re-replication activation, most hits filed as activators; SW480 DNA re-replication, Hoechst DNA content imaging, 48 h; 340,000 compounds, 1.8% hits; note: % of control where 0% means no effect; nearly all actives have a fitted effect of over 55% in size
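Compounds, transferred as 23 nL by pin tool, were incubated with cells for 48 hr; DNA content per nucleus was then quantified by Hoechst staining and fluorescence plate imaging.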
MCF10A rerep: induces DNA re-replication in MCF 10a normal breast cells | MCF 10A DNA re-replication, Hoechst nuclear intensity, 48 h | Potency, µM (doses to about 46.1 µM), for inactives: at the top dose activity, positive = re-replication, usual class: activators | AID 624296 | 350,000 compounds, 2.9% hits; note: % of control where 0% means no effect; nearly all actives have a fitted effect of over 50% in size
PINK1 modulator: modulators of PINK1 expression | Potency, µM (titrated, usually from 76.6 µM), for the others: at the top dose activation (PINK1 increase), usual class: activators | 410,000 compounds, 0.2% hits | PINK1 immunofluorescence, high-content cytometry, 24 h; active = well fitted activation curve with a large enough effect; inconclusive = small, poorly fitted or top-dose-only effect; cell line not stated here; note: % of control where 0% means no effect; nearly all actives have a fitted effect of over 65% in size
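Compound titrations (5 concentrations, 24 h) on a stable cell line; DMSO and CCCP controls. Endpoint: fixed-cell PINK1 immunofluorescence with mitochondrial, cell and nuclear markers, scanned by microplate cytometer.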
TSG101-PTAP inh: blocks PTAP/TSG101 interaction to inhibit HIV-1 budding | Fluorescence polarization, FITC-PTAP peptide / Tsg101 binding | Potency, µM (highest dose often 115 µM), without a hit: at the top dose activity change, negative = inhibition, most hits filed as inhibitors | 340,000 tested, under 10 active | AID 493005; active = well fitted inhibition curve with a large enough effect in the main read-out, with a control signal flat, not every such curve was filed as active; inconclusive = small, poorly fitted or top-dose-only effect, or effect the other way, or a change in a side signal; inactive = no such curve, though single readings can be large or run the other way; note: % of control where 0% means no effect
Target sequence (Q99816 whole entry, looked up): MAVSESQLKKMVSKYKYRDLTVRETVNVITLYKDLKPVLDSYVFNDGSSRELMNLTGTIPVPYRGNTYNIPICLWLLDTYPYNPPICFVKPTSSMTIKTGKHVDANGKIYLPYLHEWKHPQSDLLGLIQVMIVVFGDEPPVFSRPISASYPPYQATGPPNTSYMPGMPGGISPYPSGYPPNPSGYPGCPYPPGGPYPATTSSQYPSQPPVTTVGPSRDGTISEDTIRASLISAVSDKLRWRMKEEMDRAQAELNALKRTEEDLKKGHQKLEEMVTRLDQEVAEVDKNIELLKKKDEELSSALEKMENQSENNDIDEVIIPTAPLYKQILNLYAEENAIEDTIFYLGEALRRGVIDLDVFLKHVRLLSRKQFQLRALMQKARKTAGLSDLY
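Compounds were pin-transferred onto Tsg101 binding domain (10 uM final) in HEPES pH 7.5 buffer, then FITC-PTAP peptide was added at 50 nM final. After 20 min at RT, polarization reported peptide displacement across a qHTS concentration series.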
KB-3-1 cytotox: KB-3-1 parental cell cytotoxicity. Potency, µM (doses to about 46.1 µM), most hits filed as cytotoxic. 400,000 compounds, 1.4% hits. AID 1347075. KB-3-1 viability, CellTiter-Glo ATP luminescence, 72 h; note: % is set by controls: 0 for no effect and ±100 for the full control effect; nearly all actives have a fitted effect of over 60% in size
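KB-3-1 parental drug-naive adenocarcinoma cells in DMEM/10% FBS, incubated 72 h at 37 C with pin-transferred compounds across a concentration series. Viability by CellTiter-Glo luminescence; concentration-response curves fitted after normalization.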
KB-V1 MDR tox: KB-V1 MDR subline cytotoxicity. KB-V1 MDR cells viability, CellTiter-Glo, 72 h. 400,000 compounds, 3.4% hits. Potency, µM (series often up to 46.1 µM), usual class: cytotoxic. AID 1347076; note: % is set by controls: 0 for no effect and ±100 for the full control effect; nearly all actives have a fitted effect of over 60% in size
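qHTS viability screen in drug-selected KB-V1 MDR cells: 72 h compound treatment at 37 degrees C, ATP luminescence end point.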
Starred values were filed as active, the others as inactive; i = inactive; ? = inconclusive; nt = not tested or not shown; [ ] = dose if it differs, or a comment. Only some compounds are listed: those with a hit (about 6.8% of all), similar ones and a draw of the others. Unless noted, calls come from the whole dose curve; as a rule, active = well fitted curve in the direction sought with a large enough effect; inconclusive = small, poorly fitted or top-dose-only effect, or another doubt; inactive = no such curve, though single readings can be large; an effect the other way counts as inactive or inconclusive. Potency is the fitted concentration of half-maximal effect.

SMILES	SW480 rerep	MCF10A rerep	PINK1 modulator	TSG101-PTAP inh	KB-3-1 cytotox	KB-V1 MDR tox
COc1ccc(CNC(=O)C2Cc3c(-c4ccccc4Oc4ccccc4)ccnc3O2)cc1OC (stereo unspecified)	nt	nt	2.4%	nt	?	14.6µM*
Cc1nn(-c2ccccc2)c(N)c1N=Nc1cccc(S(=O)(=O)N2CCOCC2)c1	?	-13.5%	5.0%	-3.1%	?	4.11µM*
COc1ccccc1/C=C/C1(C(=O)NC2CCCC2)CC(=O)N1c1ccc(C)cc1 (stereo unspecified)	?	18.4µM*	-1.9%	-5.1%	20.6µM*	2.91µM*
O=C(Nc1ccc(N2CCN(C(=O)c3cccs3)CC2)c(Cl)c1)c1ccco1	-0.1%	?	-0.5%[38.3 µM]	-2.4%	?	3.66µM*
CCOC(=O)c1c(-c2ccc(C)cc2)csc1NC(=O)C1CCCO1 (stereo unspecified)	2.1%	13µM*	2.6%	-2.0%	i	i
CCOc1cc(N2CCOCC2)c(OCC)cc1NC(=O)COC(=O)c1cc2ccccc2cc1O	-3.7%	17.6%	11.9%	0.5%	i	?
Cc1cnc(SCc2ccccn2)nc1C1CCCN(C(=O)c2coc3c2C(=O)CCC3)C1 (stereo unspecified)	nt	nt	0.4%	nt	nt	nt
Cc1ccccc1CNC(=O)c1cccc(NC(=O)N2CCSc3ncccc32)c1	nt	nt	-0.8%	nt	i	i
Cc1csc2nc(-c3cccc(NC(=O)C(C)C)c3)cn12	nt	nt	1.6%	nt	nt	nt
CCN1CCN(c2ncc3c(n2)CC(c2cc(OC)c(OC)c(OC)c2)CC3=O)CC1 (stereo unspecified)	4.11µM*	20.6µM*	7.6%	-6.4%	?	i
Cc1ccc(-c2csc3ncnc(SCC(N)=O)c23)cc1	-8.1%	-0.1%	-0.6%	-1.7%	i	?
CC(CNS(=O)(=O)c1ccccc1)(c1ccccc1)N1CCCCC1 (stereo unspecified)	2.59µM*	-1.1%	-1.5%	-1.3%	i	?
Cc1oc2ncn(CC(C)C)c(=O)c2c1C(=O)NCCCN1CCCCC1	nt	nt	0.5%	nt	i	i
CS(=O)(=O)N(CC(=O)NCc1ccc(Cl)cc1)C1CCCCC1	1.5%	-15.2%	-1.1%	1.5%	?	i
Cc1c(C(=O)N(Cc2ccc(N(C)C)cc2)CC2CCCO2)oc2ccc(Br)cc12 (stereo unspecified)	nt	nt	0.5%	nt	nt	nt
Cc1ccc(NC(=O)CN2C(=O)COc3ccc(S(=O)(=O)N4CCCCCC4)cc32)cc1Cl	nt	nt	1.3%	nt	nt	nt
Cc1ccc2cc(CCNC(=O)c3ccc(Br)o3)c(=O)[nH]c2c1	-2.4%	2.7%	0.5%	-1.2%	?	18.4µM*
CC(C)(C)c1ccc(OCC(=O)Nc2ccc(-c3nc4cccnc4o3)cc2)cc1	14.1%	16.4µM*	1.4%	-7.0%	i	i
Cc1ccc(C)c(N2CCN(C(=O)CCS(=O)(=O)c3cc4c(cc3Cl)NC(=O)CO4)CC2)c1	nt	nt	-1.5%	nt	?	16.4µM*
CCNc1ccc(Br)cc(C(=O)/C=C/c2ccc(Cl)cc2)c1=O	?	13µM*	11.9%	-1.8%	16.4µM*	18.4µM*
O=C(CCC(=O)Nc1ccc(F)cc1)N/N=C/c1ccc(O)cc1O	9.2µM*	37.8%	0.9%	-0.3%	i	i
O=C(CCCc1ccccc1)NC1CC(=O)N(c2ccc(Cl)cc2)C1 (stereo unspecified)	nt	nt	0.5%	nt	nt	nt
O=C(CSc1nc2ccccc2n1Cc1cccc(F)c1)N1CCN(c2ccc(F)cc2)CC1	nt	nt	3.4%	nt	i	i
CCN(CC)C(=O)Cn1c(=O)n(Cc2ccc(C(=O)NCCCOC)cc2)c(=O)c2ccccc21	nt	nt	0.2%	nt	i	?
COc1ccc(-c2cc(C(=O)NCCc3ccccc3)c3c(-c4ccc(Cl)cc4)[nH]nc3n2)cc1	nt	nt	7.4%	nt	i	23.1µM*
SMILES	SW480 rerep	MCF10A rerep	PINK1 modulator	TSG101-PTAP inh	KB-3-1 cytotox	KB-V1 MDR tox
Cc1cccc(NC(=O)C2CCN(S(=O)(=O)c3cccc4nsnc34)CC2)n1	-9.0%	-1.2%	-0.3%	-3.8%	i	i
CC(C)c1ccccc1NC(=O)COC(=O)c1c2c(nc3ccccc13)CCN(Cc1ccccc1)C2	15.4%	?	-0.6%	-2.1%	?	?
Cc1cc(C(=O)NCC2CCC3(CCN(Cc4cccc(F)c4F)CC3)O2)n(C)n1 (stereo unspecified)	nt	nt	-0.6%	nt	nt	nt
COc1ccc(C(=O)Nc2nccs2)cc1	-1.3%	5.4%	0.9%	1.0%	i	i
COc1cccc(CN(C)CC(=O)Nc2cc3oc4ccccc4c3cc2OC)c1	6.6%	2.0%	1.6%	-1.3%	?	?
COc1ccc(CCN(C)C(=O)c2cc(-c3ccccc3)nc3ccccc23)cc1OC	-1.3%	-3.0%	3.2%	nt	i	i
COc1ccc(CCNC(=O)CSc2cn(CCNC(=O)c3ccccc3F)c3ccccc23)cc1OC	nt	nt	-0.3%	nt	?	i
O=C(Cn1cnc2c(oc3ccccc32)c1=O)N1CCCc2ccccc21	1.9%	-1.6%	3.3%	-1.4%	i	4.11µM*
Clc1cccc(C(c2ccc3nc[nH]c3c2)n2ccnc2)c1 (stereo unspecified)	-2.4%	10.9%	nt	nt	nt	nt
Cc1cc(=O)oc2cc3c(cc12)OCCO3	-0.4%	11.6%	?	-8.2%	i	i
Cc1cc(/C=N/n2cnnc2)c(C)n1-c1ccc(C(=O)O)cc1	-4.0%	-4.8%	nt	0.0%	i	i
COc1ccc(CCNC(=S)NCc2ccc(Cl)c(Cl)c2)cc1OC	1.4%	12.6µM*	14.6%	-2.4%	i	i
Cc1ccc2c(c1)CN(CCNC(=O)c1cccc(Cn3cccn3)c1)CC(C)O2 (stereo unspecified)	nt	nt	-1.0%	nt	nt	nt
